Screening results: PubChem BioAssay, The Scripps Research Institute Molecular Screening Center
Only some compounds are listed: those with a hit (about 3.5% of all), similar ones and a draw of the others.
TEAD-YAP inh = TEAD-YAP interaction inhibition; HEK-TIYL cells, TEAD-Gal4/YAP UAS-luciferase luminescence; inhibition, % at 9.12 µM; actives 1.4% (n = 640,000); AID 1259422; in the data active = inhibition above about 32%;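 note: 0% = median of test compound wells and 100% = reference inhibitor wells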
GPR151 ag = activates the human receptor GPR151; Q8TDV0; PathHunter beta-arrestin GPR151 cells, luminescence; activation, % at 11.2 µM; actives 1% (n = 650,000); in the data active = activation above about 4.9%;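 note: 0% = median of compound wells and 100% = cells with positive control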
FBW7 act = activators of human E3 ligase FBW7 | Q969H0 | AlphaScreen FBW7–phospho-cyclin E peptide binding, activator screen | normalized activity (activation), % at 26.1 µM | actives 0.13% (n = 650,000) | AID 1259310; in the data active = normalized activity above about 1.9%;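 note: purified mutant Fbw7 with reduced substrate affinity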
MITF primary = blocks human microphthalmia-associated transcription factor | O75030 | AlphaScreen MITF homodimerization, bead proximity signal | inhibition, % at 2.6 µM | actives 0.91% (n = 650,000); in the data active = inhibition above about 50%;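 note: 0% = vehicle wells with protein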
Active calls of the source: *; ! = not active in a repeat.

SMILES	TEAD-YAP inh	GPR151 ag	FBW7 act	MITF primary
CCN(CC)C(=O)c1cccc(CS(=O)(=O)c2ccc(C)cc2)c1	-4.5	-0.6	0.0	9.1
NC(=O)c1ccc(-c2nc(NCCN3CCOCC3)c3ncn(-c4ccsc4)c3n2)cc1	33.3*	1.4	0.1	20.8
COc1ccc2cc3c(N)c(C(=O)NC4CCCC4)sc3nc2c1	-17.1	0.7	0.1	5.8
Cc1c(Cl)cccc1S(=O)(=O)N1CCC(Cn2c(C)nc3ccccc32)CC1	36.1*	0.6	0.1	6.4
COC(=O)C1=CN(C)C=C(C(=O)OC)C1c1ccc(Cl)cc1	3.0	0.8	0.4	-7.6
Cc1cc(O)c(NC(=O)c2cc([N+](=O)[O-])ccc2Cl)cc1C	43.1*	-1.4	0.7	6.1
Oc1c(C(Nc2nccs2)c2cccs2)ccc2cccnc12 (stereo unspecified)	25.9	-2.1	-1.3	32.7
COC(=O)c1ccc(NC(=O)C2CC(=O)N(CCc3ccc(Cl)cc3)C(=Nc3ccc(F)cc3)S2)cc1 (stereo unspecified)	-5.6	-0.3	0.0	6.9
CN1CCN(Cc2cc(Cl)c(O)c3ncccc23)CC1	90.2*	0.8	-0.8	97.9*
CN(C)c1ccc(-c2nc3n(c2NCc2ccc4c(c2)OCO4)CCNC3)cc1	-18.2	-0.5	-0.1	-11.6
CC1(C)Cc2c(sc(NC(=O)c3ccccc3)c2C(N)=S)CO1	-63.8	-0.8	-0.1	-4.0
Cc1cc(C=C2C(=O)N(C)C(=O)N(C)C2=O)c(C)n1-c1ccc(Cl)c(C(=O)O)c1	-9.4	-0.5	-1.2	4.4
COCCNc1ccc(-c2cccc(C=O)c2)cn1	-57.4	-0.9	-0.6	1.3
CCOC(=O)c1c(C)oc2ccc(N(C(=O)c3ccc([N+](=O)[O-])cc3)S(=O)(=O)c3ccc(Cl)cc3)cc12	2.6	0.2	0.0	0.2
O=C(c1cc2c(ccc3ccccc32)oc1=O)N1CCCC1	-3.0	-0.3	3.2*	2.0
COc1ccc(CCS(=O)(=O)NCC2(c3ccc(OC)cc3)CCOCC2)cc1	-0.3	1.1	0.0	5.3
O=C(CSCc1ccc([N+](=O)[O-])cc1)Nc1ccccc1C(=O)NCc1ccccc1	-6.8	-1.8	0.7	17.2
N#Cc1ccc(NC(=O)CN2C(=O)NC(Cc3c[nH]c4ccccc34)C2=O)cc1 (stereo unspecified)	2.0	-0.3	0.0	-8.2
COc1ccc2cc3cc(C(=O)NCCc4ccc(OC)c(OC)c4)oc3nc2c1	45.4*	2.0	0.1	-13.2
CN(C)c1ccc(C(CNC(=O)Cc2ccc(F)cc2)N2CCN(c3ccccc3)CC2)cc1 (stereo unspecified)	-0.5	0.8	-0.1	71.7*
Cc1cc(C(=O)N/N=C(\CCC(=O)O)c2cccs2)c2ccccc2n1	51.3*	-0.3	0.3	11.5
CC(=O)c1c(C)[nH]c(C(=O)N2CCN(c3cccc(Cl)c3)CC2)c1C	52.2*	1.3	-0.1	7.7
CC(NC(=O)Nc1ccc(Cl)c(Cl)c1)C1CCCO1 (stereo unspecified)	-48.8	-1.7	1.9*	17.2
O=C(NC1CC1)c1ccnc(Nc2ccc(N3CCOCC3)cc2)c1	10.0	-1.6	0.0	-13.4
Cc1ccc(-n2c(=O)[nH]c3c(C(=O)N4CCCC4)cn(C)c3c2=O)cc1	-3.9	0.7	-0.1	2.4
SMILES	TEAD-YAP inh	GPR151 ag	FBW7 act	MITF primary
N/C(=N\OC(=O)c1ccc(F)cc1)c1ccc(Br)cc1	1.4	1.0	2.1*	1.0
CCC(Sc1nnc(-c2ccc(C)cc2)c(-c2ccc(C)cc2)n1)C(=O)Nc1ccccc1Cl (stereo unspecified)	3.2	1.4	0.1	13.2
O=C(O)c1cccc(Nc2nc(-c3ccc(O)c(O)c3)cs2)c1	14.6	-0.5	0.0	79.6*
CC(=O)NC(C(=O)OCc1cnc(-c2ccccc2)s1)C(C)C (stereo unspecified)	58.8*	-6.8	0.1	4.2
O=C(Nc1cc2ccccc2oc1=O)c1ccccc1	53.6*	-8.0	0.2	13.9
O=[N+]([O-])c1cccc(CN2CCCCCCC2)c1	-13.2	-0.5	0.0	42.3
CCOc1ccc(C2Oc3ccc(Br)cc3C=C2[N+](=O)[O-])cc1OCC (stereo unspecified)	40.7*	-0.9	-0.1	28.8
COc1cc(CN2CCN(CC3CC=CCC3)CC2)cc(OC)c1O (stereo unspecified)	-1.9	1.6	-0.1	4.2
O=C(COc1ccc(Cl)cc1)Nc1cccc(NC(=O)c2ccco2)c1	47.1*	-1.4	0.0	7.9
CCC(CO)Nc1ccc2ncc(-c3cccc(Br)c3)n2n1 (stereo unspecified)	0.7	0.2	0.1	-4.7
Cc1ccc(Nc2nc(-c3c(C)nc4sccn34)cs2)c(C)c1	50.3*	0.8	-0.1	-2.6
CCN=c1scc(-c2ccccc2)n1/N=C/c1ccccn1	55.1*	-1.6	-0.6	0.7
CC1=C(C(=O)OCc2ccc(C)cc2)C(c2cccc(Cl)c2)NC(=O)N1 (stereo unspecified)	0.7	2.3	0.2	4.8
COC1=C(O)C(=O)c2c(cc3oc(C(C)=O)c(O)c3c2O)C1=O	2.3	-1.3	-0.1	76.1*
CCOC(=O)c1[nH]c(C)c(CNc2cc(OC)ccc2OC)c1C	49.6*	-0.1	0.0	11.7
Cn1nccc1Nc1nc(NC2CC2)c2ncn(-c3ccccc3)c2n1	40.4*	-2.5	0.0	5.9
Cc1ccc2[nH]c(C)c(Br)c(=O)c2c1	6.8	-0.8	0.0	-12.5
Cc1ccccc1NC(=O)N1CCC(Cn2cnc3ccccc32)CC1	-7.1	-1.3	0.1	-7.7
CN=c1nc(-c2ccccc2)n(-c2ccccc2)s1	-6.9	-0.5	0.0	2.5
COc1cc2oc(=O)cc(C)c2cc1OC	5.0	-0.1	0.1	5.7
CCOc1cc(C(NC(=O)CC)c2cc([N+](=O)[O-])c3cccnc3c2O)ccc1O (stereo unspecified)	-6.0	0.4	-0.5	53.5*
COc1ccc(/C=N/NC(=O)c2n[nH]c3c2CCCC3)cc1OC	26.0	1.6	0.1	-3.4
O=Cc1ccc(-c2ccc(NC3CC3)nc2)cc1	34.2*	-3.4	-0.2	5.1
Cc1ccccc1Cn1c(NCc2ccccc2Cl)nc2c1c(=O)[nH]c(=O)n2C	-7.8	-1.2	0.0	7.9
c1ccc2c(c1)OC[C@H](c1nc3ccc(-c4ccncc4)cc3[nH]1)O2	-30.6	-0.3	0.0	17.5
SMILES	TEAD-YAP inh	GPR151 ag	FBW7 act	MITF primary
c1cc(-n2cnc3c(Nc4ccc5c(c4)OCO5)nc(N4CCN(Cc5ccc6c(c5)OCO6)CC4)nc32)cs1	-11.5	-0.3	-0.3	2.6
Nc1nc(-c2ccco2)nn1C(=O)c1ccccc1	-2.1	-0.3	2.0*	16.4
CC(C)CC(=O)Nc1ccc(S(=O)(=O)N2CCC(c3nc4ccccc4[nH]3)CC2)cc1	34.4*	1.4	0.3	19.9
O=c1[nH]c2c([N+](=O)[O-])cccc2c2ccccc12	13.4	0.8	0.2	8.3
Cc1oc2c(c1C(=O)N1CCC3(CC1)NC(=O)c1ccccc1N3)CCCC2	11.4	-1.3	0.2	2.2
N/C(=N\O)c1ccc(NC(=O)c2ccccn2)cc1	32.1*	-5.4	-0.1	3.4
O=C(O)c1ccc2c(c1)C1C=CCC1C(c1ccccc1)N2 (stereo unspecified)	4.0	0.5	-0.9	59.3*
